# The list is not random: actives were taken first. Their share in the collection is about 3.9%.
# SARS 3CLpro inh – SARS-CoV 3CLpro protease inhibition | P0C6X7 | recombinant SARS-CoV 3CLpro, quenched FRET peptide cleavage | inhibition, % at 6 µM | 0.14% of 290,000 active; in the data active means inhibition above about 12%
# Anthrax LF prot – inhibitors of Bacillus anthracis lethal factor protease; multiplex microsphere protease cleavage assay, LF; inhibition, % at 10 µM; 0.12% of 360,000 active; P15917; in the data active means inhibition above about 30%; inconclusive means no clear call, values can overlap the other calls; further: plate controls were buffer without enzyme for full effect and enzyme alone for no effect
# Target sequence (P15917 whole entry, looked up): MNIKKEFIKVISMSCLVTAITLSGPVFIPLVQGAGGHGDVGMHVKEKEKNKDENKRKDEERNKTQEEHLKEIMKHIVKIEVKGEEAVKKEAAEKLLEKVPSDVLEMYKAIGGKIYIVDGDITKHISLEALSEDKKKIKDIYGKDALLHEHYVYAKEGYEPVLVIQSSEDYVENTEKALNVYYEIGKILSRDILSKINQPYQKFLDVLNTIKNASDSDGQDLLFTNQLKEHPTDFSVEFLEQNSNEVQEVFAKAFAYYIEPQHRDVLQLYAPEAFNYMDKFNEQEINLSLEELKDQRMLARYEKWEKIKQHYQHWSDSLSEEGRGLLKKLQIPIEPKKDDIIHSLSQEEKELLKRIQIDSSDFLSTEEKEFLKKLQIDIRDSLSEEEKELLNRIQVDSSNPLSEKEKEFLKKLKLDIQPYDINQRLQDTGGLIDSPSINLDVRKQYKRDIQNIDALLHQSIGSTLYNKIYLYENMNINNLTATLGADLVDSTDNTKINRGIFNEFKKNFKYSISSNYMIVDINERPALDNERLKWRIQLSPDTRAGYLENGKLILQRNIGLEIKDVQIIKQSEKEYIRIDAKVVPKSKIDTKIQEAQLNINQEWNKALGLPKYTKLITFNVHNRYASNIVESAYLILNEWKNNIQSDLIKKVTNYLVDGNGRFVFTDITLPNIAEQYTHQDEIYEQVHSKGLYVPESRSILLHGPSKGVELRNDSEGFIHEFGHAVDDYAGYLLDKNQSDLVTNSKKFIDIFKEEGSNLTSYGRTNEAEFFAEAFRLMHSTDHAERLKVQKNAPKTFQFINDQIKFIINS
# BoNT F protease – inhibitors of Botulinum neurotoxin F light chain protease | AID 588497 | inhibition, % at 10 µM | 0.22% of 360,000 active | Multiplex microsphere protease cleavage assay, flow cytometry; in the data active means inhibition above about 35%, passing the limit was not always enough; inconclusive means no clear call, values can overlap the other calls; further: plate controls were buffer without enzyme for full effect and enzyme alone for no effect
# BoNT A protease – inhibitors of Botulinum neurotoxin A light chain protease; 0.17% of 360,000 active; AID 588499; inhibition, % at 10 µM; multiplex microsphere protease substrate cleavage, flow cytometry; in the data active means inhibition above about 30%; inconclusive means no clear call, values can overlap the other calls; further: plate controls were buffer without enzyme for full effect and enzyme alone for no effect
# CCHF vOTU inh-1 – blocks the CCHF virus ovarian tumor domain protease; CCHFV vOTU protease, Pep-AMC fluorescence; inhibition, % at 11.5 µM; 0.55% of 370,000 active; further: 0% = vehicle wells with enzyme and 100% = no enzyme wells
# Bead autofluor – compound fluorescence in toxin protease inhibitor counterscreen; compound autofluorescence counterscreen, microsphere flow cytometry; hits give high values; fluorescence intensity (no concentration beside the values); 3.1% of 360,000 active; in the data active means fluorescence intensity above about 16000; inconclusive means no clear call, values can overlap the other calls
# CCHF vOTU inh-2 – CCHFV vOTU protease inhibition, confirmation. shares compounds with CCHF vOTU inh-1. Recombinant CCHFV vOTU, Pep-AMC fluorescence. 17% of 1,900 active. AID 686976. inhibition, % at 11.5 µM
# * marks the source's active call; other numbers are inactive results; ? = inconclusive; . = no result given. Unless noted, no stated cut-off is given here; in the data, active means inhibition above about 30%; inactive means the rest.
SMILES,SARS 3CLpro inh,Anthrax LF prot,BoNT F protease,BoNT A protease,CCHF vOTU inh-1,Bead autofluor,CCHF vOTU inh-2
CCOC(=O)c1c(-c2ccccc2)[nH]c2ccc(O)cc12,0.8,-3.4,5.5,-0.4,33.8*,3724,-17.1
CCOC(=O)C1(C)CCCCCN1C(=O)c1ccc(OC)c(C(F)(F)F)c1 (centres undefined),.,1.3,2.0,0.5,34.5*,3657,-8.6
COc1ccc(S(=O)(=O)N2CCC(c3nc4ccccc4o3)CC2)c(OC)c1,.,.,.,.,18.6,.,.
CCCCNC(=O)C[C@H]1C[C@@]2(C(=O)OC)C(=C[C@H](C(C)C)O[C@@H]2C2CC2)N(Cc2ccco2)C1=O,.,.,.,.,9.8,.,.
CCCCCCCCN1C(=O)[C@@H](CC(=O)NCc2ccc(C)o2)C[C@@]2(C(=O)OC)C1=C[C@H](C1CCCC1)O[C@@H]2C,.,.,.,.,30.1*,.,2.6
CCC(C)CNC(=O)CSc1nnc(-c2cccnc2)n1C1CCCCC1 (centres undefined),.,.,.,.,-4.2,.,.
COCCOc1ccc(C(F)(F)F)cc1NC(=O)CN1C(=O)NC(C)(c2ccc3c(c2)OCO3)C1=O (centres undefined),.,-4.3,4.3,-0.2,30.8*,5824,-20.2
CC(=O)Cc1nsc(NC(=O)c2ccccc2Cl)n1,-0.6,-4.1,-9.5,-0.9,0.1,3289,.
O=S(=O)(c1ccc(OC(F)(F)F)cc1)N1CCC(O)(c2cccc(C(F)(F)F)c2)CC1,2.0,-6.7,-19.5,1.4,20.7,3952,.
C[C@@H]1CN([C@@H](C)CO)C(=O)CCCn2cc(nn2)CO[C@H]1CN(C)S(C)(=O)=O,.,.,.,.,-1.4,.,.
CC(C)CC(NC(=O)C(Cc1ccc(OCc2ccccc2)cc1)NC(=O)OC(C)(C)C)C(N)=O (centres undefined),0.3,1.2,-1.3,-0.8,31.6*,4891,-11.5
O=C(c1ccc(C(F)(F)F)cc1)N1CCC(=O)N([C@H](COCc2ccc(Cl)cc2)Cc2ccccc2)CC1,.,2.4,-1.0,0.3,32.0*,5871,6.8
O=C(N[C@H](C(=O)N1CCC[C@H]1C(=O)NCc1ccccc1)C1CCCCC1)c1ccccc1,.,.,.,.,-5.0,.,.
COC(=O)[C@]12C[C@H](CC(=O)NCc3cccc(C(F)(F)F)c3)C(=O)N(Cc3ccc(Cl)cc3Cl)C1=C[C@H](C1CCCC1)O[C@@H]2C,.,.,.,.,31.6*,.,11.3
CNC(=O)CCCCCNS(=O)(=O)c1ccc(C)cc1,-0.2,4.3,16.4,-1.1,31.0*,4915,-8.3
COc1ccc(CCNC(=O)Cn2c(=O)n(CCCC(=O)NCc3ccco3)c(=O)c3sccc32)cc1OC,-7.9,-3.1,-2.3,-0.6,-4.6,5088,.
CCOc1cccc(CNc2ccc(O)cc2)c1OCc1ccc(Cl)cc1Cl,2.8,-4.2,-16.6,-0.2,49.3*,2437,6.7
COc1ccccc1/C=C1\SC(=S)N(CCC(=O)Nc2ccc(C(=O)O)c(O)c2)C1=O,3.3,-2.6,8.6,1.5,34.5*,3758,16.0
Cc1ccc(CC(=O)NCc2cccnc2)cc1,1.4,.,.,.,-11.9,.,.
CCOc1ccc(N(CC(=O)NCc2ccco2)S(=O)(=O)c2ccc(OC)c(OC)c2)cc1,-1.6,-0.9,5.5,-1.2,-7.5,3418,.
COc1cc2nc(C)sc2cc1SC,-2.7,2.2,10.5,1.2,-8.2,9335,.
Cc1cc(/C=N/NC(N)=S)c(C)n1-c1ccc(Br)cc1,-3.2,1.3,-2.4,-0.7,18.2,3862,.
COc1ccc(N2CCN(CCCNC(=O)CCc3cccc(F)c3)CC2)cc1,.,.,.,.,-7.0,.,.
Nc1ccn([C@@H]2O[C@H](C(=O)N[C@H](Cc3ccccc3)C(=O)NCc3cccc4c3OCO4)[C@@H](O)[C@H]2O)c(=O)n1,.,.,.,.,-7.4,.,.
CC(C)(c1ccccc1)c1ccc(OCCn2cnc3ccccc3c2=O)cc1,0.2,-4.2,?,0.6,31.3*,4114,3.7
SMILES,SARS 3CLpro inh,Anthrax LF prot,BoNT F protease,BoNT A protease,CCHF vOTU inh-1,Bead autofluor,CCHF vOTU inh-2
CCC(=O)N1CCN(c2ccc(NC(=S)NC(=O)c3cc4ccccc4o3)cc2)CC1,-0.4,-1.9,-11.4,-1.7,33.6*,5346,-8.9
COC(=O)[C@H]1C[C@@]2(C)c3ccccc3N(S(=O)(=O)c3ccccc3)[C@H]2N1,.,.,.,.,1.8,.,.
Cc1ccc(-n2c(SCC(=O)Nc3cccc4ccccc34)nnc2-c2cnccn2)cc1,.,.,.,.,1.7,.,.
CC1Cc2ccccc2N1CC(=O)NC(=O)NC1CCCCC1 (centres undefined),10.5,3.7,-3.8,3.9,31.3*,4077,-12.9
CC1=C(SCc2ccccc2)C(=O)c2ccccc2C1=O,.,-1.5,-18.5,0.5,103.6*,4317,86.6*
N#C/C(=C\Nc1ccc2c(c1)OCCO2)c1nc2ccccc2[nH]1,0.7,-16.2,-7.2,-1.6,32.1*,6112,3.0
CCN1/C(=C\C=C(C(C)=O)C(C)=O)Sc2ccccc21,2.1,-0.5,1.2,0.1,37.1*,3116,25.0
CCCCCCCCN1C(=O)[C@@H](CC(=O)N2CCN(C(=O)C3CC3)CC2)C[C@@]2(C(=O)OC)C1=C[C@H](C1CCCC1)O[C@@H]2C,.,.,.,.,33.0*,.,17.9
O=C(Nc1scc(-c2ccc(F)cc2)c1C(=O)O)c1ccco1,6.9,-7.5,-13.5,-0.6,31.3*,3434,-6.4
Cc1ccc(/C=C2\SC(=S)N(C3CCS(=O)(=O)C3)C2=O)cc1 (centres undefined),-0.5,-3.7,2.6,1.7,18.2,3047,.
CC(C)C[C@@H](CN1CCC[C@@H]1CN1C(=S)NC[C@@H]1Cc1ccccc1)N1C[C@H](Cc2ccc(O)cc2)N(CC2CCCCC2)C1=S,.,3.2,4.1,-0.4,29.8*,5637,-12.0
CC(C)CN1C(=O)C[C@@]2(C(=O)N(C)c3ccc(NC(=O)C(F)(F)F)cc32)C1c1ccccc1 (some centres undefined),.,.,.,.,4.0,.,.
O=C1[C@H]2[C@H](ON3CCCC[C@H]23)C(=O)N1c1cccc(C(F)(F)F)c1,-1.2,3.9,0.9,-0.9,-18.2,4905,.
CCC12CCCN3CCc4c(n(c5ccccc45)C(O)(C(=O)OC)C1)C32 (centres undefined),-4.8,-9.2,-20.4,1.1,41.8*,4880,-6.2
COc1ccc(NC(=O)Nc2ccc(O)c3ccccc23)cc1,.,.,.,.,82.1*,.,-17.1
O=C1CC(C(=O)Nc2ccc(F)cc2)S/C(=N\N=C\c2ccco2)N1 (centres undefined),-5.1,1.2,2.1,-0.2,34.5*,2508,-9.7
Cc1ccc(-c2nnc(SCC(=O)NN=Cc3c[nH]c4ccccc34)n2-c2ccccc2)cc1,.,.,.,.,22.9,.,.
COCc1nc2ccccc2n1Cc1ccccc1C,-0.3,-2.0,-6.2,0.2,3.1,3212,.
CCCc1cc(-c2ccc(O)c(OCC)c2)c(C#N)c(N)n1,2.7,3.3,-18.4,0.1,38.8*,3137,4.5
